The list is not random: actives were taken first. Their share in the collection is about 3.2%.
pS6 MEF inh: Acumen qHTS Assay for Inhibitors of the mTORC1 Signaling Pathway in MEF (Tsc2-/-, p53-/-) Cells: Sytravon. Tsc2-/- p53-/- MEF, phospho-rpS6 immunofluorescence/PI, 24 h. AID 493208, 2011. Potency, µM (titrated, usually from 38.3 µM), without a hit: at the highest dose activity change, negative = inhibition, usual class: inhibitors. hit rate 0.78% among 44,000;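 further: potency means the concentration at half of the fitted maximal effect; plate controls were DMSO for no effect and rapamycin for full effect; nearly all actives have a fitted effect of over 50% in size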
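Readout is phospho-S6 Alexa 488 signal normalized to PI per well, reported as % active cells with thresholds set from rapamycin (7.5 nM) and DMSO controls. Cells: Tsc2-/-, p53-/- MEFs, 24 hrs compound at 37 C; PI cell number serves as viability.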
PMP22 txn: Cell-based coincidence reporter assay to measure PMP22 gene transcription in S16 Pmp22-F2sN cells - Primary screen | S16 Pmp22-F2sN Schwann cells, FLuc/NLuc coincidence luminescence, 24 h | Potency, µM (series often up to 57.5 µM), for inactives: at the highest dose activity change, negative = inhibition, actives largely listed as inhibitors | hit rate 2% among 43,000; active means clear falling dose curves in both reporters; inconclusive means both reporters move, but less clearly or upward; inactive means either reporter flat; the % is the NLuc reporter signal; further: potency means the concentration at half of the fitted maximal effect; on the % scale 0 is the no-effect control and ±100 the full control effect
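qHTS, 1536-well. Cells seeded, compounds added by pin tool, 24 h 37C. Nano-Glo reagent 1 (lysis/FLuc), 10 min RT, read; Stop&Glo, 10 min RT, read NLuc.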
S16 F2sN tox: Cell viability qHTS assay in S16 Pmp22-F2sN cells | S16 Pmp22-F2sN Schwann cells (luciferase reporters placed in the Pmp22 gene) viability, CellTiter-Glo, 24 h | AID 1508642, 2021 | Potency, µM (highest dose often 57.5 µM), without a hit: at the highest dose activity change, negative = cytotoxicity, usual class: cytotoxic | hit rate 0.48% among 43,000; further: potency means the concentration at half of the fitted maximal effect; on the % scale 0 is the no-effect control and ±100 the full control effect; nearly all actives have a fitted effect of over 65% in size
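Seed 500-1,000 S16 Pmp22-F2sN cells per well in phenol-red-free DMEM with 10% heat-inactivated FBS; pin-add 23 nL compound; incubate 24 h at 37C; add CellTiter-Glo, wait 15 min protected from light; read luminescence.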
p53null 39C tox: qHTS Screen for Compounds that Selectively Target Cancer Cells with p53 Mutations: Cytotoxicity of p53 Null Cells at the Nonpermissive Temperature; Potency, µM (highest dose often 46.1 µM), without a hit: top-dose activity, negative = cell killing, actives largely listed as cytotoxic; AID 904, 2007; hit rate 0.97% among 55,000; H1299 p53-null (neo) cells, 39C, ATPlite viability, 24 h;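 further: potency means the concentration at half of the fitted maximal effect; 0% = DMSO only and -100% = full killing by 100 µM tamoxifen; nearly all actives have a fitted effect of over 50% in size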
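Concentration-response (up to 46 uM) was run for 24 h at the nonpermissive 39C on H1299-p53A138V or H1299-neo cells. ATP content was measured with ATPlite luminescence. AC50 values were Hill-modeled after normalizing between DMSO and 100 uM tamoxifen killing.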
p53null 32C kill: qHTS Screen for Compounds that Selectively Target Cancer Cells with p53 Mutations: Cytotoxicity of p53 Null Cells at the Permissive Temperature; Potency, µM (top dose mostly 46.1 µM), without a hit: at the top dose activity change, negative = cytotoxicity, actives largely listed as cytotoxic; H1299-neo p53 null cells, ATP luminescence, 24 h, 32C; hit rate 0.62% among 55,000;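 further: potency means the concentration at half of the fitted maximal effect; 0% = DMSO only and -100% = full killing by 100 µM tamoxifen; nearly all actives have a fitted effect of over 55% in size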
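We seeded p53-null H1299-neo cells, incubated them overnight at 37C, and added compounds across a range up to 46 uM. After 24 hours at 32C, ATP reagent was applied for 20 min at room temperature and luminescence recorded.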
NLuc sat counter: Biochemical NLuc saturation counterscreen for small molecule modulators of PMP22 gene expression - Nano-Glo assay; shares compounds with PMP22 txn; Secreted NLuc enzyme (filtered S16 cell medium), Nano-Glo luminescence; Potency, µM (top dose mostly 57.5 µM), for inactives: at the top dose activity change, negative = inhibition, hits mostly inhibitors; hit rate 4% among 690; AID 1508638, 2021; further: potency means the concentration at half of the fitted maximal effect; on the % scale 0 is the no-effect control and ±100 the full control effect
NLuc Km ctr: Biochemical coelenterazine-based NLuc counterscreen for small molecule modulators of PMP22 gene expression - Km assay; shares compounds with PMP22 txn; secreted NLuc enzyme, coelenterazine luminescence, Km conditions; Potency, µM (highest dose often 57.5 µM), for inactives: top-dose activity change, negative = inhibition, usual class: inhibitors; hit rate 5% among 690; further: potency means the concentration at half of the fitted maximal effect; on the % scale 0 is the no-effect control and ±100 the full control effect
FLuc counter: Biochemical FLuc counterscreen for small molecule modulators of PMP22 gene expression; AID 1508640, 2021; purified P. pyralis FLuc, luminescence, 10 min; shares compounds with PMP22 txn; Potency, µM (titrated, usually from 57.5 µM), inactives show at the highest dose activity, negative = inhibition, usual class: inhibitors; 690 tested, under 10 active; further: % of control where 0% means no effect
Target sequence (P08659 whole entry, looked up): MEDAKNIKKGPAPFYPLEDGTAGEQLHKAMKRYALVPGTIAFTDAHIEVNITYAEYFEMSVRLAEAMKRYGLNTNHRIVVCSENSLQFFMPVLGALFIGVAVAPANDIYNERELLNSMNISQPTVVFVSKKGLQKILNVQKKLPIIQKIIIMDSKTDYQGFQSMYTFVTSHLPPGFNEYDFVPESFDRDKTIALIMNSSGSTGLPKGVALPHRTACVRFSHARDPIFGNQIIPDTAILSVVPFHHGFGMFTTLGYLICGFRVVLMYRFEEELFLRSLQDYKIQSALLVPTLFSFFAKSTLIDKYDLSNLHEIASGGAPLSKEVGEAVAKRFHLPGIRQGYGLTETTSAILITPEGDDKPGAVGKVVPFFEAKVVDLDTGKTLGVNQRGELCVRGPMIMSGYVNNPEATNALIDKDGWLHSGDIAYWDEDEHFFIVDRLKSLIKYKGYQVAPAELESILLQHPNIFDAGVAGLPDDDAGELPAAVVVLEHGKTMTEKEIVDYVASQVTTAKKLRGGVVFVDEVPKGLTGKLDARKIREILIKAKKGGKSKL
S16 F2sN tox cnf: Cell viability qHTS assay in S16 Pmp22-F2sN cells - Confirmatory screen; Potency, µM (doses to about 57.5 µM), for the others: at the top dose activity change, negative = viability loss, most hits filed as cytotoxic; shares compounds with PMP22 txn; S16 Schwann cells viability, CellTiter-Glo ATP luminescence, 24 h; hit rate 7% among 690; further: potency means the concentration at half of the fitted maximal effect; on the % scale 0 is the no-effect control and ±100 the full control effect
PMP22 txn conf: Cell-based coincidence reporter assay to measure PMP22 gene transcription in S16 Pmp22-F2sN cells - Confirmatory screen; shares compounds with PMP22 txn; S16 Schwann cells Pmp22-F2sN, dual luciferase, 24 h; Potency, µM (top dose mostly 57.5 µM), without a hit: at the highest dose activity change, negative = inhibition, hits mostly inhibitors; hit rate 22% among 690; AID 1508646, 2021; active means clear falling dose curves in both reporters; inconclusive means both reporters move, but less clearly or upward; inactive means either reporter flat; the % is the FLuc reporter signal; further: potency means the concentration at half of the fitted maximal effect
PMP22 prot conf: Cell-based HiBiT reporter assay to measure PMP22 protein expression in S16 Pmp22-HiBiT cells - Confirmatory screen. shares compounds with PMP22 txn. S16 Schwann cells Pmp22-HiBiT, luminescence, 48 h. Potency, µM (highest dose often 27.9 µM), for inactives: at the highest dose activity change, negative = inhibition, hits mostly inhibitors. 95 tested, under 10 active. AID 1508647, 2021
Target sequence (P25094 whole entry, looked up): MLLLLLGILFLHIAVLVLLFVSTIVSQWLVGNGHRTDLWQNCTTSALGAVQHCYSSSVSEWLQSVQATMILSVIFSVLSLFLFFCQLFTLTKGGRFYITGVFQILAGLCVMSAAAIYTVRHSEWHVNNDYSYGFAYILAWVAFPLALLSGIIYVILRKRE
Numbers without * were called inactive; ? = inconclusive; / = no result given. Unless noted, the call rests on the fitted dose curve; in most records, active means well fitted curve in the direction sought with a large enough effect; inconclusive means small, poorly fitted or top-dose-only effect, or another doubt; inactive means no such curve, though single readings can be large; an effect the other way counts as inactive or inconclusive.

SMILES	pS6 MEF inh	PMP22 txn	S16 F2sN tox	p53null 39C tox	p53null 32C kill	NLuc sat counter	NLuc Km ctr	FLuc counter	S16 F2sN tox cnf	PMP22 txn conf	others
Cc1ccc(NC(=O)N2CCc3cc(S(=O)(=O)N4CCC(C)CC4)ccc32)cc1F	-2%	8.9µM*	6%	-11%	-1%	-5%	5%	-4%	?	15µM*	PMP22 prot conf=3%
COC(=O)c1c(-c2ccc(Cl)cc2)noc1N1CCN(c2ccc(F)cc2)CC1	0%	3.8µM*	8%	?	-3%	-1%	1%	-1%	?	13µM*	PMP22 prot conf=76%
COc1ccc(OCc2nc(-c3ccc(OC)c(OC)c3)no2)cc1	-1%	-1%	23%	-3%	-2%	/	/	/	/	/
O=C(NCCCN1CCN(c2ccccc2)CC1)c1ccc2nc(CCc3ccccc3)oc2c1	0%	19µM*	?	-1%	2%	-15%	-6%	-6%	-26%	?
Cc1cccc(N2CCN(C(=O)c3ccc(CS(=O)c4cccc(Cl)c4)o3)CC2)c1C (stereo not given)	7.4µM*	9.6µM*	?	?	-21%	-19%	?	-3%	-15%	?
Cc1cc(C)cc(NS(=O)(=O)c2ccc3[nH]cc(C(=O)NC4CCCCC4)c(=O)c3c2)c1	-11%	?	-30%	?	3%	/	/	/	/	/
COc1ccc(N(C(=O)c2cc(OC)c(OC)c(OC)c2)S(=O)(=O)c2ccc(C)cc2)cc1	3%	19µM*	?	2%	15%	-21%	-1%	0%	-20%	-16%
COc1nnc(-c2ccc(N3CCCCC3)c(NC(=O)c3ccccc3)c2)c2ccccc12	-2%	14µM*	?	-9%	15%	?	?	5%	0%	?
Cc1ccc(CSc2nc3ccc(NC(=O)COc4ccccc4)cc3s2)cc1	1%	15µM*	7%	15%	-10%	1%	2%	6%	-16%	-25%
O=C(CCn1c(=O)c2sccc2n(CC(=O)Nc2ccccc2)c1=O)NCc1ccccc1Cl	?	?	?	-65%	-17%	/	/	/	/	/
COCCN1Cc2cccc(C(=O)Nc3ccc(Cl)cc3Cl)c2C1=O	-9%	19µM*	-26%	3%	-3%	?	?	-8%	8%	-44%
COc1ccc(OCC(=O)NCc2ccc3c(c2)CCN3C(=O)c2cccc(C)c2)cc1	?	20µM*	-22%	16%	-19%	?	-19%	-21%	-13%	?
COc1ccc(OC)c(NC(=O)c2c(NCc3ccc(C)o3)sc3c2CCCCC3)c1	?	?	?	9%	27%	/	/	/	/	/
Cc1ccc(CN(C(=O)COc2ccc([N+](=O)[O-])cc2)c2ccccn2)o1	-3%	-6%	3%	-11%	-15%	/	/	/	/	/
COc1ccc(NC(=O)Cn2c(=O)n(Cc3ccccc3Cl)c(=O)c3cc(OC)c(OC)cc32)cc1OC	-6%	13µM*	24%	-21%	-7%	-1%	5%	-2%	11%	2%
Cc1ccc(NC(=O)CSc2nc3nc(C)c(Cc4ccccc4)c(C)n3n2)cc1	7%	-31%	5%	3%	16%	/	/	/	/	/
CCC(C)(C)NC(=O)C1CCN(S(=O)(=O)c2ccc3c(c2)CCCN3C(C)=O)CC1	-11%	-15%	-3%	22%	-1%	/	/	/	/	/
CCN(CCCNC(=O)c1cc2cc3ccc(OC)cc3nc2s1)c1ccccc1	?	?	?	?	-14%	/	/	/	/	/
Cc1c(C(=O)Nc2ccccc2Br)oc2ccc(S(=O)(=O)N3CCCCC3)cc12	10%	?	3%	6%	-9%	-1%	8%	3%	-7%	?
COC(=O)c1c(C)oc2ccc(N(C(=O)c3ccncc3)S(=O)(=O)c3cc(C)c(C)cc3C)cc12	?	?	?	76%	55%	/	/	/	/	/
COC(=O)c1c(C)oc2ccc(N(C(=O)c3ccncc3)S(=O)(=O)c3c(C)cc(C)cc3C)cc12	-16%	3.8µM*	-12%	3%	16%	-8%	6%	11%	-7%	?
Cc1ccc(-c2c(C)n3c4c(=O)n(C)c(=O)n(C)c4nc3n2-c2cccc(O)c2)cc1	-1%	16µM*	7%	?	?	?	?	-5%	-6%	?

High-throughput results deposited in PubChem by National Center for Advancing Translational Sciences (NCATS).
